# Only a selection was taken, and the strongest signals are over-represented in it overall.
# Columns and labels:
# Experiment in all cases: glycan array binding signal (z-score within array); higher = stronger binding
# Details in all cases: glycan notation: IUPAC condensed, linker removed
# [1] = target: Fuc(a1-2)Gal(b1-3)GlcNAc(b1-2)Man(a1-3)[Fuc(a1-2)Gal(b1-3)GlcNAc(b1-2)Man(a1-6)]Man(b1-4)GlcNAc(b1-4)GlcNAc
# Method in brief: (§1)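 Glycan array data came from 3228 arrays in the Consortium for Functional Glycomics database, and only arrays with an available protein sequence were kept. Glycan names were put into IUPAC-condensed notation, and columns mapping to the same glycan were averaged. The binding signal is a within-array Z-score, averaged across arrays of one protein sequence run at different concentrations or buffers and across linkers. A negative Z-score can be read as non-binding.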
# [2] = target: Fuc(a1-2)Gal(b1-4)Fuc(a1-3)]GlcNAc(b1-2)Man(a1-3)[Fuc(a1-2)Gal(b1-4)[Fuc(a1-3)]GlcNAc(b1-2)Man(a1-6)]Man(b1-4)GlcNAc(b1-4)GlcNAc
# Method in brief: as §1
# Fuc(a1-2)Gal(b1-4)GlcNAc = target: Fuc(a1-2)Gal(b1-4)GlcNAc
# Method in brief: as §1
# [3] = target: Fuc(a1-2)Gal(b1-4)GlcNAc(b1-2)Man(a1-3)[Fuc(a1-2)Gal(b1-4)GlcNAc(b1-2)Man(a1-6)]Man(b1-4)GlcNAc(b1-4)[Fuc(a1-6)]GlcNAc
# Method in brief: as §1
# [4] = target: Fuc(a1-2)Gal(b1-4)GlcNAc(b1-3)Gal(b1-4)GlcNAc(b1-2)Man(a1-3)[Fuc(a1-2)Gal(b1-4)GlcNAc(b1-3)Gal(b1-4)GlcNAc(b1-2)Man(a1-6)]Man(b1-4)GlcNAc(b1-4)GlcNAc
# Method in brief: as §1
# [5] = target: Fuc(a1-2)[Gal(a1-3)]Gal(b1-3)GlcNAc(b1-2)Man(a1-3)[Fuc(a1-2)[Gal(a1-3)]Gal(b1-3)GlcNAc(b1-2)Man(a1-6)]Man(b1-4)GlcNAc(b1-4)GlcNAc
# Method in brief: as §1
# [6] = target: Fuc(a1-2)[Gal(a1-3)]Gal(b1-3)GlcNAc(b1-6)GalNAc
# Method in brief: as §1
# [7] = target: Fuc(a1-2)[Gal(a1-3)]Gal(b1-4)Glc
# Method in brief: as §1
# [8] = target: Fuc(a1-2)[GalNAc(a1-3)]Gal(b1-4)GlcNAc(b1-2)Man(a1-3)[Fuc(a1-2)[GalNAc(a1-3)]Gal(b1-4)GlcNAc(b1-2)Man(a1-6)]Man(b1-4)GlcNAc(b1-4)[Fuc(a1-6)]GlcNAc
# Method in brief: as §1
# [9] = target: Fuc(a1-2)[GalNAc(a1-3)]Gal(b1-4)GlcNAc(b1-3)GalNAc
# Method in brief: as §1
# [10] = target: Fuc(a1-2)[GalNAc(b1-3)]Gal
# Method in brief: as §1
# [11] = target: Fuc(a1-3)[Gal(b1-4)]GlcNAc(b1-2)Man(a1-3)[Fuc(a1-3)[Gal(b1-4)]GlcNAc(b1-2)Man(a1-6)]Man(b1-4)GlcNAc(b1-4)[Fuc(a1-6)]GlcNAc
# Method in brief: as §1
# [12] = target: Fuc(a1-3)[Gal3S(b1-4)]Glc
# Method in brief: as §1
# [13] = target: Gal(a1-3)Gal(b1-3)GlcNAc(b1-2)Man(a1-3)[Gal(a1-3)Gal(b1-3)GlcNAc(b1-2)Man(a1-6)]Man(b1-4)GlcNAc(b1-4)GlcNAc
# Method in brief: as §1
# [14] = target: Gal(a1-4)Gal(b1-3)GlcNAc(b1-2)Man(a1-3)[Gal(a1-4)Gal(b1-3)GlcNAc(b1-2)Man(a1-6)]Man(b1-4)GlcNAc(b1-4)GlcNAc
# Method in brief: as §1
# [15] = target: Gal(b1-3)GalNAc(a1-3)[Fuc(a1-2)]Gal(b1-4)GlcNAc
# Method in brief: as §1
# [16] = target: Gal(b1-3)GlcNAc(b1-3)Gal(b1-4)GlcNAc(b1-2)Man(a1-3)[Gal(b1-3)GlcNAc(b1-3)Gal(b1-4)GlcNAc(b1-2)Man(a1-6)]Man(b1-4)GlcNAc(b1-4)GlcNAc
# Method in brief: as §1
# [17] = target: Gal(b1-3)GlcNAc(b1-3)Gal(b1-4)GlcNAc(b1-6)[Gal(b1-3)GlcNAc(b1-3)]Gal(b1-4)Glc
# Method in brief: as §1
# [18] = target: Gal(b1-3)GlcNAc(b1-6)GalNAc
# Method in brief: as §1
# [19] = target: Gal(b1-3)[Fuc(a1-4)]GlcNAc
# Method in brief: as §1
# Gal(b1-4)Glc6S = target: Gal(b1-4)Glc6S
# Method in brief: as §1
# [20] = target: Gal(b1-4)GlcNAc(b1-2)Man(a1-3)Man(b1-4)GlcNAc(b1-4)GlcNAc
# Method in brief: as §1
# [21] = target: Gal(b1-4)GlcNAc(b1-3)Gal(b1-4)GlcNAc(b1-2)Man(a1-3)[Gal(b1-4)GlcNAc(b1-3)Gal(b1-4)GlcNAc(b1-2)Man(a1-6)]Man(b1-4)GlcNAc(b1-4)GlcNAc
# Method in brief: as §1
# [22] = target: Gal(b1-4)GlcNAc(b1-3)Gal(b1-4)GlcNAc(b1-2)Man(a1-3)[Gal(b1-4)GlcNAc(b1-3)Gal(b1-4)GlcNAc(b1-2)Man(a1-6)]Man(b1-4)GlcNAc(b1-4)[Fuc(a1-6)]GlcNAc
# Method in brief: as §1
# [23] = target: Gal(b1-4)GlcNAc(b1-3)Gal(b1-4)GlcNAc(b1-2)[Gal(b1-4)GlcNAc(b1-3)Gal(b1-4)GlcNAc(b1-6)]Man(a1-6)[Gal(b1-4)GlcNAc(b1-3)Gal(b1-4)GlcNAc(b1-2)Man(a1-3)]Man(b1-4)GlcNAc(b1-4)[Fuc(a1-6)]GlcNAc
# Method in brief: as §1
# [24] = target: Gal(b1-4)GlcNAc(b1-3)Gal(b1-4)GlcNAc(b1-3)Gal(b1-4)GlcNAc(b1-2)Man(a1-3)[Gal(b1-4)GlcNAc(b1-3)Gal(b1-4)GlcNAc(b1-3)Gal(b1-4)GlcNAc(b1-2)Man(a1-6)]Man(b1-4)GlcNAc(b1-4)GlcNAc
# Method in brief: as §1
# [25] = target: Gal(b1-4)GlcNAc(b1-3)Gal(b1-4)GlcNAc(b1-3)Gal(b1-4)GlcNAc(b1-2)[Gal(b1-4)GlcNAc(b1-3)Gal(b1-4)GlcNAc(b1-3)Gal(b1-4)GlcNAc(b1-6)]Man(a1-6)[Gal(b1-4)GlcNAc(b1-3)Gal(b1-4)GlcNAc(b1-3)Gal(b1-4)GlcNAc(b1-2)Man(a1-3)]Man(b1-4)GlcNAc(b1-4)[Fuc(a1-6)]GlcNAc
# Method in brief: as §1
# [26] = target: Gal(b1-4)GlcNAc(b1-3)Gal(b1-4)GlcNAc(b1-3)[Gal(b1-4)GlcNAc(b1-3)Gal(b1-4)GlcNAc(b1-6)]GalNAc
# Method in brief: as §1
# [27] = target: Gal(b1-4)GlcNAc(b1-3)Gal(b1-4)GlcNAc(b1-6)[Gal(b1-3)]GalNAc
# Method in brief: as §1
# Gal6S(b1-4)GlcNAc6S = target: Gal6S(b1-4)GlcNAc6S
# Method in brief: as §1
binder,measurement,setting,value
"InvD YPIII (Yersinia pseudotuberculosis), B1JSC0 (protein) MIKYFSFFKKPEPIVGILPNRQSHHILPTHIRRVAWGTLLLQLFIPLSVSFSPAIAAMKASKADTMVSYSSTEPYVLGSGETVAMVAKKYGITVDELKKINIYRTFSRPFTALTTGDEIDIPRKASPFSVDNNKDNRLSVENTLAGHAVAGATALSNGDVAKSGERMVRSAASNEFNNSAQQWLSQFGTARVQLNINDDFHLDGSAADVLIPLYDNEKSILFTQLGARNKDSRNTVNMGAGVRTFQGNWMYGANTFFDNDLTGKNRRIGVGAEAWTDYLKLSANNYFGITDWHQSRDFIDYNERPANGYDLRAEAYLPSYPQLGGKAMYEKYRGDDVALFGKDNRQKNPHAITAGVNYTPIPLVTIGAEHRAGKGGQNDSNINFQLNYRLGETWQSHIDPSAVAASRTLAGSRYDLVERNNHIVLDYQKQNLVRLSLPDSLAGDPFSQLSVTAQVTATHGLERIDWQSAELMAAGGVLKQTSKNGLEITLPEYQMNRTGGNSYILNAIAYDTQGNASSQASMLITVNAQKINIANSTLVAVPINIEANNSDTSVVTLTLKDDNNIPVTGQDVTFLSPLGTLSAMTDSGNGVYTATLTAGTVSGTTAVSSNINGSALDMTPATVTLNGNSGELSITHSMLVAAPVNIEANGSDTSVVTLTLRDSNNNPVTGQTVTFAGTLGTLGAVTEGSSGVYTATLTAGIMVGTSSITASVNSTALGVTPATVTLNGDSGNLSTTNSTLVAAPVNIEANSSDTSVVTLTLRDNNNNPVTGQTVVFTSTLGTLGNVTEQASGVYTATLTAGTVSGVASLSVSVGGNALGVTPATVTLNGDSGNLSTTNSTLVAAPVNIEANSSDTSVVTLTLRDNNNNPVTGQTVNFAGTLGTLGTVSEGSSGVYTTTLTAGTVAGVASLSVNVGGNALGVTPATVTLNGNSGNLSATNSTLVAAPVNIEANSSDTSVVTLTLRDNNNNPVTGQTVAFTSTLGTLGNVTEQASGVYTATLTAGTVSGVASLSVSVNSNALGVTPATVTLNGDSGNLSTTNSTLVAAPVNIEANSSDTSVVTLTLRDNNNNPVTGQTVAFTSTLGTLGNVTEQASGLYTATLTAGTVSGVASLSVNVGGNALGVTPATVTLNGDSGNLSATNSTLVAAPVNIEANSSDTSVVTLTLRDNNNNPVTGQTVAFTSTLGTLGNVTEQASGLYTATLTAGTVSGVASLSVNVGGTALGVTPATVTLNGDSGNLSTTNSTLVAAPVNIEANSSDTSVVTLTLRDNNNNPVTGQTVAFTSTLGTLGNVTEQASGLYTATLTAGTVSGVASLSVSVNSTALGVTPATVTLNGDSGNLSTTNSTLVAAPVNIEANSSDTSVVTLTLRDNNNNPVTGQTVAFTSTLGTLGNVTEQASGVYTATLTAGTVAGVASLSVNVGGNALGVTPATVTLNGDSGNLSTTNSTLVAAPVNIEANSSDTSVVTLTLRDNNNNPVTGQTVAFTSTLGTLGNVTEQASGVYTATLTAGTVSGVASLSVSVGSSALGVTPATVTLNGDSGNLSTTNSTLVAAPVNIEANNSDTSVVTLTLRDNNNNPVTGQTVAFTSTLGTLGNVTEQASGVYTATLTAGTVSGVASLSVSVNSNALGVTPATVTLNGDSGNLSTTNSTLVAAPVNIEANSSDTSVVTLTLRDNNNNPVTGQTVVFTSTLGTLGNVTEQASGLYTATLTAGTVSGVASLSVSVGGNALGVTGNITLAPGALDAARSILAVNKPSINADDRIGSTITFTAQDAQGNAITGLDIAFMTDLENSQIMTLVDHNDGTYTANINGTQTGIANIAVQSSGATIAGLAATMVTITPGAWNTTQATPVMTVALPITTCQSSSGVYKRYYIGIVTHELYDNYGNEISGILTYNLGAGRYTTVTSQNSSVSGSNGLTRRSNSPVSHFILTSDAYTSQAACYAERIANVNVTITVTAITDDFKTSAVNKVFILGTGSN",glycan array binding signal (z-score),[1],0.001
same,glycan array binding signal (z-score),[2],1.36
same,glycan array binding signal (z-score),Fuc(a1-2)Gal(b1-4)GlcNAc,-0.154
same,glycan array binding signal (z-score),[3],0.037
same,glycan array binding signal (z-score),[4],-0.232
same,glycan array binding signal (z-score),[5],-0.164
same,glycan array binding signal (z-score),[6],0.218
same,glycan array binding signal (z-score),[7],-0.359
same,glycan array binding signal (z-score),[8],0.113
same,glycan array binding signal (z-score),[9],-0.306
same,glycan array binding signal (z-score),[10],0.063
same,glycan array binding signal (z-score),[11],-0.147
same,glycan array binding signal (z-score),[12],-0.259
same,glycan array binding signal (z-score),[13],0.213
same,glycan array binding signal (z-score),[14],0.015
same,glycan array binding signal (z-score),[15],-0.102
same,glycan array binding signal (z-score),[16],-0.358
same,glycan array binding signal (z-score),[17],-0.192
same,glycan array binding signal (z-score),[18],-0.16
same,glycan array binding signal (z-score),[19],-0.119
same,glycan array binding signal (z-score),Gal(b1-4)Glc6S,-0.213
same,glycan array binding signal (z-score),[20],-0.355
same,glycan array binding signal (z-score),[21],10.1
same,glycan array binding signal (z-score),[22],2.01
same,glycan array binding signal (z-score),[23],1.88
same,glycan array binding signal (z-score),[24],1.59
same,glycan array binding signal (z-score),[25],1.62
same,glycan array binding signal (z-score),[26],1.71
same,glycan array binding signal (z-score),[27],1.51
same,glycan array binding signal (z-score),Gal6S(b1-4)GlcNAc6S,-0.131
